A selection follows.
SARS PLpro yeast-1: inhibitors of SARS-CoV papain-like protease in yeast | S. cerevisiae expressing SARS-CoV PLpro, growth rescue | Potency, µM (top dose mostly 32.9 µM), for inactives: top-dose activity, positive = growth rescue, most hits filed as activators | actives 0.19% (n = 330,000); further: potency means the concentration at half of the fitted maximal effect; 0% is about no effect; nearly all actives have a fitted effect of over 55% in size
Pf growth 48h: P. falciparum growth inhibition at 48 hours (one generation); P. falciparum luciferase growth in erythrocytes, 48 h; Potency, µM (titrated, usually from 28.7 µM), without a hit: top-dose activity change, negative = inhibition, actives largely listed as inhibitors; actives 5.9% (n = 310,000); AID 504832; active means well fitted inhibition curve with a large enough effect; inconclusive means small, poorly fitted or top-dose-only effect, or another doubt; inactive means no such curve, though single readings can be large or run the other way; further: potency means the concentration at half of the fitted maximal effect; on the % scale 0 is the no-effect control and ±100 the full control effect
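In quantitative HTS format, infected erythrocytes bearing luciferase-reporter parasites were treated for a single generation at 37 C. Luminescence after adding detection reagent served as the growth measure.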
NS1 function inh: blocks influenza NS1 protein function; Potency, µM (titrated, usually from 46.1 µM), inactives show at the highest dose activity, positive = more growth; actives 0.4% (n = 270,000); AID 2326; further: potency means the concentration at half of the fitted maximal effect; actives are rising curves; nearly all actives have a fitted effect of over 50% in size
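Recovery from NS1-induced slow growth read by OD600 in budding yeast switched to galactose assay medium (pH 6.0, -URA) at 1:100 dilution. Compound 23 nl per well; the matching strain lacking NS1 serves as control.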
Shiga inhibitor: blocks Shiga toxin action in Vero cells; actives 9.2% (n = 290,000); Vero cells, Shiga toxin protein synthesis inhibition reporter; inhibition, % at 38.7 µM; in the data active means inhibition mostly above about 28%, no sharp cut-off; inactive means mostly below about 43%; further: 0% is about no effect
Pf growth 96h: inhibits malaria parasite growth, 96 h; P. falciparum luciferase reporter growth, 96 h; Potency, µM (doses to about 28.7 µM), for the others: top-dose activity change, negative = inhibition, hits mostly inhibitors; actives 6.9% (n = 320,000); active means well fitted inhibition curve with a large enough effect; inconclusive means small, poorly fitted or top-dose-only effect, or another doubt; inactive means no such curve, though single readings can be large or run the other way; further: potency means the concentration at half of the fitted maximal effect; on the % scale 0 is the no-effect control and ±100 the full control effect
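Delayed-death screen, second-generation endpoint: infected erythrocytes, 2% hematocrit, 0.05% parasitemia final; 96 hours at 37 C, 5% CO2; luciferase detection reagent; luminescence decrease equals reduced growth.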
CHX counter: affects cycloheximide protein synthesis inhibition readout, counter-screen | cell reporter, cycloheximide protein synthesis inhibition counterscreen | max response, % | actives 12% (n = 300,000); in the data active means max response mostly above about 13%, no sharp cut-off; inactive means mostly below about 14%; further: read at 38.3 µM for the half of the compounds with a filed dose; 0% is about no effect
NS1 inh valid: validation of influenza NS1 protein function inhibitors. influenza NS1 function cell assay, 15-point titration. 1,400 tested, under 10 active. activity change, negative = inhibition, % at 32.9 µM. AID 492980. shares compounds with NS1 function inh; further: 0% is about no effect
SARS PLpro yeast-2: Rescues yeast growth by inhibiting SARS-CoV PLpro | shares compounds with SARS PLpro yeast-1 | yeast expressing SARS-CoV PLpro, growth phenotype rescue | calls only | actives 19% (n = 1,000) | AID 652038; call rule not given here
An asterisk follows results filed as active; i = inactive; ? = inconclusive; · = no result given; + = active, no number; [ ] = another dose, or the depositor's remark. Unless noted, the call rests on the fitted dose curve.

SMILES	SARS PLpro yeast-1	Pf growth 48h	NS1 function inh	Shiga inhibitor	Pf growth 96h	CHX counter	SARS PLpro yeast-2	others
CCOc1ccc(N2C(=O)CC(SC(=NC)Nc3ccc4c(c3)OCO4)C2=O)cc1 (stereo not drawn)	?	·	5%	-16	16%	3	?
O=C(CP(=O)(c1ccccc1)c1ccccc1)N/N=C/c1cc(Br)cc(Br)c1O	2.5µM*	-21%	-1%	-7	8%	-8	+
CC(C(=O)NCc1ccc2c(c1)OCO2)N1c2cccc3cccc(c23)S1(=O)=O (stereo not drawn)	?	?	10%	-5	6%	1	+
Oc1cccc(C(Nc2nccs2)c2ccc3cccnc3c2O)c1 (stereo not drawn)	0.45µM*	3.3µM*	·	-5	?	1	+
CC(OC(=O)c1cccc(-n2cnnn2)c1)C(=O)Nc1ccc(N(C)C)cc1 (stereo not drawn)	1%	49%	·	·	21%	·	·
C#CCSc1nnc(CSc2nc3ccccc3s2)n1-c1ccccc1	?	-17%	-13%	-15	·	11	?
O=C(OCc1ccccc1)c1ccc2c(c1)-c1ccccc1C2=O	16µM*	9.3µM*	1%	27*	?	16*	i
COc1ccc(/C=C2\SC(=O)N(CC(=O)Nc3ccc(F)cc3)C2=O)cc1O	12%	-1%	-8%	7	-21%	0	·
CC(=O)NC(c1cccc([N+](=O)[O-])c1)c1ccc2cccnc2c1O (stereo not drawn)	1.1µM*	-62%	-24%	2	346%	-1	i
COc1ccccc1-c1nnn(CC#N)n1	?	-3%	-2%	-15	-18%	-1	i
Cc1ccc(C)c(-c2cc(C(=O)Nc3cccc(C(=O)O)c3)c3ccccc3n2)c1	1%	-19%	4%	-5	94%	-3	·
C=CCn1c(CNC(=O)c2ccccc2F)nnc1SCC(=O)N1CCOCC1	2%	21%	11%	-5	?	-2	·
CCOC(=O)N1CCC(N2Cc3cccc(C(=O)N4CCN(C5CCCCC5)CC4)c3C2=O)CC1	20µM*	·	-9%	32	?	-9	i
COc1cc(-c2nnc(SCc3cc(=O)oc4cc(O)c(O)cc34)o2)cc(OC)c1OC	6.3µM*	?	5%	-19	·	-1	i
COc1ccc(/C=C/C(=O)NCc2cn(C)nc2C)cc1COc1ccc(Br)cc1	?	3.7µM*	23%	-4	?	1	i
CCc1ccc(CNC(=O)CCCn2nc(C)n3ccnc3c2=O)cc1	?	16%	7%	-6	?	1	i
Oc1c(C(Nc2cccc(C(F)(F)F)c2)c2cccnc2)ccc2cccnc12 (stereo not drawn)	?	9.3µM*	-17%	-5	3.7µM*	-2	i
Nc1nc(-n2cnnc2)nn1-c1ccccc1	-3%	7%	-1%	9	2%	-2	·
CN(C)C(=O)Oc1ccc2oc(=O)cc(-c3cc4ccccc4o3)c2c1	-8%	14%	?	-13	6%	-2	·	NS1 inh valid=-4
COCC1CCN(Cc2cn[nH]c2-c2ccc(OC)c(F)c2)C1 (stereo not drawn)	0%	-12%	6%	-6	14%	7	·
COCCC1CCCCN1C(=O)c1cc(COc2ccc(-n3cncn3)cc2)on1 (stereo not drawn)	?	11%	-4%	12	?	1	i
Cc1ccc(NC(=O)Cc2ncc(C(F)(F)F)cc2Cl)cc1Cl	-5%	43%	4%	-19	-2%	14	·
Cc1ccc(-c2ccc(SCC(=O)NC3CCCC3)nn2)cc1	2%	2%	0%	8	19%	4	·
Cc1ccccc1C(=O)N1CCC(C(=O)N2CCCc3ccccc32)CC1	-5%	?	·	·	-16%	·	·
Cc1ccc(Sc2ncccc2C(=O)N(C)Cc2cccs2)c(C)c1	-9%	?	-53%	-7	?	6	·
SMILES	SARS PLpro yeast-1	Pf growth 48h	NS1 function inh	Shiga inhibitor	Pf growth 96h	CHX counter	SARS PLpro yeast-2	others
COc1ccc(NC(=O)CCS(=O)(=O)c2ccc3c(c2)oc(=O)n3C)cc1	-6%	7%	7%	-9	-29%	-11	·
O=C(N/N=C\c1c(O)ccc2ccccc12)c1ccc(Cn2cccn2)o1	?	?	?	-3	?	-2	i	NS1 inh valid=-5
CCOc1cc(C#N)c(NC(=O)CSc2nnnn2-c2ccc(OC)cc2)cc1OCC	1%	?	?	-9	·	-4	·	NS1 inh valid=-2
COc1cccc(C(NC(C)=O)c2ccc3cccnc3c2O)c1 (stereo not drawn)	3.2µM*	?	-129%	-6	30%	0	i
COC(=O)c1cnc2c(c(C)nn2C)c1OC	0%	-6%	5%	-3	9%	8	·
O=C(c1ccc(NC(=S)Nc2ccc(F)cc2F)cc1)N1CCOCC1	-1%	7%	5%	13	33%	-1	·
CCOC(=O)C(=O)Nc1ccc(OCc2ccccc2)cc1	-2%	18%	-6%	-4	19%	3	·
CCN(CC)C(=O)/C=C/c1ccc(OC)c(S(=O)(=O)N2CCCCC2)c1	-4%	-24%	·	-2	10%	2	·
COc1cc(NC(=O)C2CCCN2S(=O)(=O)c2ccc3c(c2)CC(C)N3C(C)=O)cc(OC)c1 (stereo not drawn)	-2%	-19%	-27%	-2	?	2	·
O=C(CN1CCCCC1)c1ccc(OC(F)F)cc1	?	7%	3%	-6	-15%	-5	i
CC1CC(=O)c2cnc(Nc3cccc(C(F)(F)F)c3)nc2C1 (stereo not drawn)	3%	7%	15%	64	127%	18	·
CC(=O)Nc1ccc(NC(=S)NC(=O)c2oc3ccccc3c2C)cc1	0%	-6%	11%	-5	45%	-3	·
CCOc1ccc(-c2nnc3ccc(SCC(=O)Nc4nc5ccccc5s4)nn23)cc1	?	-39%	-12%	-12	-69%	5	i
Cn1cccc1C(=S)N=P(C1CCCCC1)(N1CCOCC1)N1CCOCC1	2.8µM*	·	-12%	-14	8.3µM*	-1	i
CC(C)c1ccc(NC(=O)CSc2nc(-c3ccccc3F)nc3nc[nH]c23)cc1	-21%	-2%	8%	-10	?	-3	·
Cc1ccc2c(c1)COc1c3ccc(C(=O)O)cc3nn1-2	-5%	70%	-46%	-8	97%	-4	·
ON(CCc1ccccn1)Cc1ccccc1	·	·	-2%	·	·	·	·
CCOC(=O)c1c(N)sc2c1CCN(CCc1ccccc1)C2	2%	0%	11%	·	175%	2	·
CCc1ccccc1NC(=O)Cn1nc(C(F)(F)F)cc1C1CC1	1%	31%	-4%	11	88%	-3	·
CCNC(=S)NNC(=O)C1CCCCC1	4µM*	·	8%	-9	25%	4	i

Screens (PubChem)
